The entries come from a sample that favours hits as a whole.
TTR transcr act – TTR transcription activators in neuroblastoma reporter cells, primary screen, cell-based, luminescence, SH-SY5Y, TTR promoter Gaussia luciferase; 100% = recombinant luciferase protein wells; activation, % at 16.7 µM; actives 1.3% (n = 92,000); AID 1117267, 2014;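 active = activation above the mean of all tested compounds plus 3 SD, cut at about 9.5% in these data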;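 also: cells exposed to compounds for one day before reading; 0% = median of all test compound wells on the plate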
TTR inh HuH7 – TTR promoter reporter inhibitors in hepatoma cells, counter-screen for TTR transcription activator project, cell-based, luminescence, HuH7 hepatoma; inhibition, % at 16.7 µM; HuH7 TTR promoter-Gaussia luciferase reporter; AID 1117279, 2014; shares compounds with TTR transcr act; actives 4% (n = 1,100);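 active = average inhibition above the solvent-only control wells' mean plus 3 SD, cut at about 15% in these data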;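 also: 0% = cells with DMSO only and 100% = cells with inhibitor control FD; inhibitors lower well luminescence so higher value means more inhibition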
TTR up confirm – TTR transcription activators, retest, confirmation, cell-based, luminescence, SH-SY5Y, triplicate; shares compounds with TTR transcr act; SHSY5Y TTR promoter Gaussia luciferase; 100% = purified Lucia enzyme wells, no cells; activation, % at 16.7 µM; 1,100 tested, under 10 active;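 active = mean activation above a set limit taken from the earlier primary screen, cut at about 11% in these data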;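 also: 0% = DMSO-treated cells and 100% = recombinant Lucia luciferase without cells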
Numbers without * were called inactive.

SMILES	TTR transcr act	others
Cc1ccc(NS(=O)(=O)c2cccc(C(=O)O)c2)cc1S(=O)(=O)N1CCCCC1	1.7
O=C(Cc1ccc(NC(=O)C2CCCN(C(=O)c3ccccc3)C2)cc1)Nc1cccc(C(=O)N2CCCC2)c1 (centres undefined)	0.5
CC(=O)Nc1ccc(C(=O)NCCN2CCOCC2)cc1	-1.3
Cc1ccc(-n2c(CNc3cccc(Cl)c3)n[nH]c2=S)cc1	2.3
CCC[C@H]1[C@@H](NS(=O)(=O)c2ccccc2[N+](=O)[O-])CC[C@@]23CCCN2C(=O)CCC[C@@H]13	-0.9
CC(NC(=O)C1CCC1)c1ccc(Br)cc1 (centres undefined)	22.3*	TTR inh HuH7=-11.4;TTR up confirm=0.3
COC(=O)[C@]12C[C@H](CC(=O)N3CCC(c4ccccc4)CC3)C(=O)N(Cc3ccc(Cl)cc3Cl)C1=C[C@H](COCc1ccccc1)O[C@@H]2C	-1.7
O=C(O)CSCC(=O)N1CCCCC1	-1.1
CCOC(=O)C1CCN(C(=O)C(C)(C)NC(=O)Nc2ccc(Cl)cc2Cl)CC1	-0.3
Cc1ccc(CNC(=O)O[C@H]2CC[C@@]34CCCN3C(=O)CCC[C@H]4C2)cc1	0.2
O=C1CCC2(CCC(c3ccccc3)CC2)N1CC[C@@H](O)c1ccccc1 (some centres undefined)	-1.0
Cc1csc(SCC(=O)NC23CC4CC(CC(C4)C2)C3)n1	11.3*	TTR inh HuH7=-6.6;TTR up confirm=0.9
Cc1ccc(C)c(NC(=O)[C@@H]2CCCN2S(=O)(=O)c2cccc3cccnc23)c1	-0.6
COc1ccc(C2C(C(=O)N3CCN(c4ccccc4)CC3)c3ccccc3C(=O)N2C)cc1OC (centres undefined)	2.0
Cc1csc(SCC(=O)O)n1	6.9
CCCCNC(=O)COCc1cc(-c2ccc3c(c2)OCO3)on1	-1.1
Cc1cc2c(s1)c1cnn(Cc3c(Cl)ccc(C)c3F)c(=O)c1n2C	-0.6
Cc1ccccc1NC(=O)CCCSc1nc2ccccc2s1	12.5*	TTR inh HuH7=-15.8;TTR up confirm=-0.4
COC(=O)[C@]12C[C@H](CC(=O)NCc3ccc(OC)c(OC)c3)C(=O)N(Cc3cccc4ccccc34)C1=C[C@H](C1CCCC1)O[C@@H]2C	-3.5
CC(C)CCN1NC2(CCCC(C)C2)NC1=S (centres undefined)	13.4*	TTR inh HuH7=-1.5;TTR up confirm=-1.2
O=C(CSc1ncccc1C(=O)O)c1ccc2ccccc2c1	11.5*	TTR inh HuH7=-16.9;TTR up confirm=0.8
CC1(c2ccccc2)CC(=O)N(c2ccc(NC(=O)c3ccccn3)cc2Cl)C1=O (centres undefined)	-0.3
Cc1ccc2c(COC(=O)C3CC(=O)N(c4ccc5c(c4)OCCO5)C3)cc(=O)oc2c1 (centres undefined)	-1.8
CCOC(=O)CCCNC(=O)OCCCN1CCC2(CCC(c3ccccc3)CC2)C1=O (centres undefined)	-1.2
O=Cc1cc(CCC(=O)O)ccc1O	11.1*	TTR inh HuH7=-2.5;TTR up confirm=0.3
SMILES	TTR transcr act	others
COc1ccc(C(=O)COc2nc(C)cc(C)c2C#N)cc1	7.2
Cc1cc(NC(=O)CSc2n[nH]c(-c3cccs3)n2)no1	4.0
Cc1ccccc1CN1CCCCC(NC(=O)Nc2ccccc2-c2ccccc2)C1=O (centres undefined)	-1.4
CCN(CC)C(=O)C1=C(C)N(CCC2=CCCCC2)C(=O)C(CC(=O)NCCc2ccccn2)C1 (centres undefined)	23.9*	TTR inh HuH7=-8.8;TTR up confirm=-0.5
CC1(C)Oc2ccc3ccc(=O)oc3c2[C@@H](O)[C@@H]1O	4.8
CCOc1cc2[nH]c(=S)n(CCCCC(=O)NCc3ccco3)c(=O)c2cc1OCC	1.1
COC(CNC(=O)[C@H](Cc1ccccc1)NCC(=O)NC1CCCCC1)OC	0.0
CCC[C@H]1[C@@H](OC(=O)NCCc2c[nH]c3ccccc23)CC[C@@]23CCCN2C(=O)CCC[C@@H]13	-0.7
Cc1ccccc1Cn1cc(COC(=O)N2CCOCC2)nn1	0.4
CCCNc1nc(-c2cc(-c3ccc(Cl)cc3)on2)cc(C(C)C)n1	11.9*	TTR inh HuH7=-12.4;TTR up confirm=0.2
CN(C)c1ccc(C(=O)NC2CCCCN(Cc3ccc(Cl)cc3)C2=O)cc1 (centres undefined)	0.0
Cc1cccc(NC(=O)CN(CC2CCCO2)C(=O)c2oc3ccc(F)cc3c2C)c1C (centres undefined)	7.5
Cc1ccccc1Cn1cc(COC(=O)Nc2ccc(F)cc2)nn1	0.4
CC(=O)c1c(C)[nH]c(C(=O)Nc2ccccc2C)c1C	1.4
CC(C)n1c(=O)c2ccccc2n1Cc1cn(CCc2c[nH]c3ccccc23)nn1	2.3
C[C@H]1[C@@H](OC(=O)NCc2ccc(Cl)cc2)CC[C@@]23CCCN2C(=O)CCC[C@@H]13	-1.2
